Assay outcomes (PubChem)
PNC assembly inh – High Content Assay for Compounds that inhibit the Assembly of the Perinucleolar Compartment. PC3M PTB-GFP, PNC prevalence imaging, 16 h; active compounds read low. activity change (PNC), negative = inhibition, % at 10 µM. actives 3.1% (n = 140,000);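 active = readout at or below -70, meaning at least 70% loss of cells showing the perinucleolar compartment, a nuclear body marking cancer cells; inconclusive = readout between -30 and a set limit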;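 also: plate controls were DMSO wells for no effect and camptothecin positive control wells for full effect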
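Read-out is percentage of cells bearing a perinucleolar compartment, from automated 20x imaging of fixed, Hoechst-stained PC3M PTB-GFP cells. Cells were seeded 4 h, then exposed 16 h to compound (23 nl of library stock) in duplicate plates.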
NPSR antag – qHTS Assay for Antagonists of the Neuropeptide S Receptor: cAMP Signal Transduction | CHO-NPSR cells, cAMP TR-FRET, antagonist mode | Potency, µM (series often up to 38.3 µM), without a hit: at the top dose activity change, negative = inhibition, usual class: inhibitors | actives 1% (n = 220,000); also: potency is read from the fitted curve at half-maximal effect; nearly all actives have a fitted effect of over 50% in size
IMPase Li inh – qHTS Assay for Identifying the Cell-Membrane Permeable IMPase Inhibitors: Potentiation with Lithium; CHO-M1 cells, IP1 TR-FRET (IP-One), carbachol + lithium; actives 0.35% (n = 210,000); Potency, µM (top dose mostly 59.4 µM), for inactives: at the top dose activity, negative = IMPase inhibition, most hits filed as inhibitors; AID 1457, 2008;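 also: IP1 builds up when IMPase is blocked and the TR-FRET signal falls; potency is read from the fitted curve at half-maximal effect; plate controls were basal vehicle for no effect and high inhibitor control for full effect; nearly all actives have a fitted effect of over 50% in size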
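CHO cells stably expressing M1 receptor (2000/well) were cultured 16–30 h, then exposed to compounds with a small lithium addition for 30 min at 37C. IP1 was measured by TR-FRET competition; AC50 from Hill fits.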
HPGD block – qHTS Assay for Inhibitors of HPGD (15-Hydroxyprostaglandin Dehydrogenase) | AID 894, 2007 | Potency, µM, for the others: top-dose activity change, negative = inhibition, hits mostly inhibitors | 15-hydroxyprostaglandin dehydrogenase [NAD(+)] (Homo sapiens), P15428 | purified HPGD, NADH fluorescence kinetic, PGE2 substrate | actives 4.3% (n = 150,000); active = well fitted inhibition curve with a large enough effect, not every such curve was filed as active; inconclusive = small, poorly fitted or top-dose-only effect, or another doubt; inactive = no such curve, though single readings can be large or run the other way; also: potency is read from the fitted curve at half-maximal effect
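NADH formation kinetics: reaction with 30 uM PGE2 and 1 mM NAD+ (final), 20 nM enzyme, Tris-HCl pH 8 with Tween 20, after 15 min compound preincubation at room temperature. Fluorescence change, last versus first of five reads.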
ALDH1A1 block – qHTS Assay for Inhibitors of Aldehyde Dehydrogenase 1 (ALDH1A1); Aldehyde dehydrogenase 1A1 (Homo sapiens), P00352; Purified ALDH1A1, NADH fluorescence, propionaldehyde substrate; AID 1030, 2008; actives 7.3% (n = 220,000); Potency, µM (titrated, usually from 75.3 µM), without a hit: at the top dose activity, negative = inhibition, hits mostly inhibitors; active = well fitted inhibition curve with a large enough effect, not every such curve was filed as active; inconclusive = small, poorly fitted or top-dose-only effect, or another doubt; inactive = no such curve, though single readings can be large or run the other way;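 also: potency is read from the fitted curve at half-maximal effect; plate controls were no enzyme wells and a reference inhibitor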
Target sequence (P00352 whole entry, looked up): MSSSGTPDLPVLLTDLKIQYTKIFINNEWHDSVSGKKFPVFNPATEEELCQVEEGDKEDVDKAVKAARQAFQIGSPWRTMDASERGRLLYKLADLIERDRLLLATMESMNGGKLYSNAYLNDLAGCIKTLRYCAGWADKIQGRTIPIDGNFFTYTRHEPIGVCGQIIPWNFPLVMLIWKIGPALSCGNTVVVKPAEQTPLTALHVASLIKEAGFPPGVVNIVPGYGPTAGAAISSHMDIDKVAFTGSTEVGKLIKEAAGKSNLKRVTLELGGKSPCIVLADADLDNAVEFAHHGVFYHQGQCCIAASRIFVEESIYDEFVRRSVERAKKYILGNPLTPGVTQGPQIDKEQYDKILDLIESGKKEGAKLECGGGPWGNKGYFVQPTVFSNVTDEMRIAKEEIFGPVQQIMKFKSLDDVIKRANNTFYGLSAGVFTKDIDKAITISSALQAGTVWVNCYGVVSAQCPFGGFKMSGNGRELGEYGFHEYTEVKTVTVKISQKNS
IMPase inh – qHTS Assay for Identifying the Cell-Membrane Permeable IMPase Inhibitors; Inositol monophosphatase 1 (Rattus norvegicus), P97697; CHO-M1 cells, IP1 accumulation, HTRF TR-FRET ratio; inhibition (IP1 accumulation), % at 46.1 µM; 120,000 tested, under 10 active; AID 901, 2007; active = well fitted curve in the direction sought with a large enough effect in the signal ratio, not every such curve was filed as active; inconclusive = small, poorly fitted or top-dose-only effect, or a change in a side signal; inactive = no such curve, though single readings can be large or run the other way; the % refers to the signal ratio;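 also: cells stimulated with carbachol in lithium chloride buffer; plate controls were DMSO basal wells for no effect and reference inhibitor wells for full effect; higher means more IMPase inhibition seen as more IP1 and lower FRET ratio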
Target sequence (P97697 whole entry, looked up): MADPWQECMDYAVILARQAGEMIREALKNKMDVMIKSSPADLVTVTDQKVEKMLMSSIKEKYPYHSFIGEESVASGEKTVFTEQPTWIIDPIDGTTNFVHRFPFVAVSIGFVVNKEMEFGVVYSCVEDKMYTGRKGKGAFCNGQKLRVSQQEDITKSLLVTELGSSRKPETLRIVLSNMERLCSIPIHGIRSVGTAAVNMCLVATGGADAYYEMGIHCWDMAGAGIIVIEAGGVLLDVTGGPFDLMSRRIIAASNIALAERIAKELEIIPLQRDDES
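CHO-M1, 2000 cells/well, cultured 16–30 h; cpd up to 46 uM; carbachol (50 uM solution, stimulation buffer w/ 50 mM LiCl, pH 7.4), 30 min 37C; IP-One TR-FRET, 10 min RT; Ex 320/Em 665, 620; Hill-fit AC50.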
* = called active by the depositor; ? = inconclusive; . = no result given; [ ] = dose if it differs, or a comment. An excerpt weighted towards active compounds, which were near 11% of everything screened. Unless noted, calls follow the shape of the dose curve; as a rule, active = well fitted curve in the direction sought with a large enough effect; inconclusive = small, poorly fitted or top-dose-only effect, or another doubt; inactive = no such curve, though single readings can be large; an effect the other way counts as inactive or inconclusive. Unless noted, % is scaled to controls: 0 for no effect and ±100 for the full control effect.

SMILES	PNC assembly inh	NPSR antag	IMPase Li inh	HPGD block	ALDH1A1 block	IMPase inh
CC(C)(C)OC(=O)N1CCC(C(=O)N2CCCCCC2)CC1	?	-7%[46.1 µM]	-2%	14µM*	13%	?
CCCCP(=O)(CCCC)Cc1ccccc1	0	-7%[46.1 µM]	42%[38.3 µM]	-3%	4%	6
CC1(C)CC(=O)C(N=Nc2ccc(Br)cc2)=C(O)C1	.	10%	.	.	.	.
CN(C)CCOc1cc(Cl)cc(Cl)c1	.	-14%	6%	.	10%	.
CCN1CCN(CCCOc2ccc(Cl)cc2Br)CC1	.	11%	9%	.	13µM*	.
CC(C)C[C@@H](NC(=O)OCC1c2ccccc2-c2ccccc21)C(=O)O	.	.	11%	-4%	13µM*	-2
CC(=O)Nc1cc2c(cc1C(=O)c1ccccc1)OCCO2	-17	-5%[46.1 µM]	-5%[38.3 µM]	-5%	5%	4
CCOC(=O)c1ccc(NC(=O)CC2SC(=NC)N(C)C2=O)cc1 (configuration not stated)	?	-1%[46.1 µM]	16%[38.3 µM]	-9%	13µM*	-9
O=C(COc1ccc([N+](=O)[O-])cc1Cl)N1CCOCC1	.	-22%	.	.	.	.
COc1ccc(O[C@H]2C=C[C@@H](c3ccccc3)O[C@H]2COC(=O)CC/C(C)=N\O[C@@H](C)CN2CCCCc3nc(C)c(C)cc32)cc1	.	.	.	.	3%[13.5 µM]	.
CCN(CC)C(=S)SCC(=O)c1ccc(Br)cc1	24	-40%	12%	?	8.9µM*	.
CCOC(=O)c1cnc(SC)nc1Sc1cc(Cl)ccc1Cl	27	-27%[46.1 µM]	15%[38.3 µM]	7.1µM*	?	-2
CNc1nc2[nH]c(=O)c3c(c2s1)OC(N)=C(C#N)C3c1cccc(F)c1 (configuration not stated)	-13	?	?	?	7.1µM*	5
CCOc1ccc(/C=C/C(=O)c2cc(Br)ccc(=O)c2O)cc1	?	-19%	5%	?	?	.
COc1ccc(S(=O)(=O)N2Cc3ccccc3CC2C(=O)N2CCOCC2)cc1OC (configuration not stated)	-21	-2%[46.1 µM]	29%[38.3 µM]	-5%	-5%	0
O=C(O)CCSc1nnnn1-c1ccccc1	-15	6%[46.1 µM]	.	.	-2%	5
CC(=O)c1ccsc1-c1c(C)cc2oc(=O)cc(-c3ccccc3)c2c1C	.	.	15%	40µM*	?	.
CCOCCCNC(=O)C(c1ccc(C)cc1)N(Cc1ccc2c(c1)OCO2)C(=O)c1ccccn1 (configuration not stated)	.	7%	4%	.	?	.
CC(C)(C)CC(=O)NCc1cccs1	.	5%	2%	.	10%	.
Cc1onc(-c2ccccc2)c1-c1ccc(S(N)(=O)=O)cc1	.	-11%	-5%	-11%	0%	.
O=[N+]([O-])c1cccc(CSc2nnc(Cc3ccccc3)n2-c2ccc(F)cc2)c1	5	-25%[46.1 µM]	9%	3%	-15%	7
Cn1c(CO)cnc1SCc1c(Cl)cccc1Cl	23	-4%[46.1 µM]	-13%[38.3 µM]	-3%	-2%	-1
Cc1cc(N)n(-c2ccc(S(=O)(=O)c3ccc(C(C)C)cc3)cc2)n1	.	3%	16%	.	35µM*	.
COc1ccc(CC(=O)NN2C(=O)c3ccccc3C2=O)cc1	-17	9%	-4%	-10%	9%	.
CCCCOc1ccc(C(=O)Nc2ccc(S(=O)(=O)Nc3cc(C)on3)cc2)cc1OC	35	-26%[46.1 µM]	5%[38.3 µM]	-24%	2%	9
SMILES	PNC assembly inh	NPSR antag	IMPase Li inh	HPGD block	ALDH1A1 block	IMPase inh
CCOC(=O)/C(C(=O)Nc1ccc(Cl)cc1Cl)=C1/NC(C)(C)Cc2ccccc21	-8	2%[46.1 µM]	1%	-17%	13µM*	12
CC(C)c1nc2sc3c(=O)[nH]c(=S)[nH]c3c2c2c1CCC2	42	-38%	?	16µM*	?	.
CCc1ccccc1NC(=O)C1CCN(S(=O)(=O)c2ccccc2)CC1	.	.	.	.	.	9
Oc1ccc(N=Cc2ccc(OCc3ccccc3)cc2)cc1	.	27%	11%	.	20µM*	.
COc1cc(OC)cc(C(=O)NC(=S)Nc2ccc(NC(=O)c3ccco3)cc2)c1	6	12%	1%	-12%	?	.
CN(Cc1cnn(C)c1)Cc1nc(COc2ccccc2)no1	.	-3%	9%	.	-4%	.
CCOC(=O)/C(C#N)=C\C=C1C=CN(C)C=C1	-11	13µM*	44%[38.3 µM]	-19%	-1%	?
Fc1cccc(F)c1-n1c(CN2CCCC2)csc1=S	.	-3%	0%	.	22µM*	.
COc1ccccc1OCCNC1CCCC1	-98*	4%[46.1 µM]	7%[38.3 µM]	-9%	?	-3
Cc1c(NC(=O)C(C)OC(=O)c2cccc([N+](=O)[O-])c2)c(=O)n(-c2ccccc2)n1C (configuration not stated)	.	6%	8%	.	7%	.
Clc1ccc(Cc2nn3c(Cn4nnc5ccccc54)nnc3s2)cc1	?	-8%[46.1 µM]	4%	22µM*	22µM*	1
O=C(Cc1ccccc1)Nc1nc2ccccc2[nH]1	46	-11%[46.1 µM]	-12%[38.3 µM]	-6%	18µM*	?
O=C(c1ccco1)N1CCC2(CC1)CCN(c1ccncc1)CC2	.	.	9%	-8%	7.1µM*	.
COC(=O)c1cccc(-n2nnnc2SCC(=O)Nc2nc3c(s2)CCCC3)c1	26	-12%[46.1 µM]	37%[38.3 µM]	20µM*	?	5
CC(C)(C)c1ccc(S(=O)(=O)NCC(=O)N2CCN(C(=O)c3ccco3)CC2)cc1	9	5%[46.1 µM]	25%[38.3 µM]	4%	1.6µM*	-3
O=C(NCCN1C(=O)C2C3C=CC(C3)C2C1=O)Nc1ccc(Br)cc1 (configuration not stated)	?	-10%[46.1 µM]	8%[38.3 µM]	-11%	11µM*	6
O=C(C1CC1)N1CCc2cc(Br)cc(S(=O)(=O)NCc3ccco3)c21	-4	3%[46.1 µM]	22%[38.3 µM]	-11%	2µM*	8
O=C(NC(=S)N1CCCc2ccccc21)c1ccc(Cl)cc1	-107*	-14%	13%	?	-174%	.
COc1ccc(S(=O)(=O)N(C(=O)c2ccncc2)c2ccc3oc4c(c3c2)CCCC4)cc1	-18	-16%	7%	-18%	-7%	-7
Cc1nn(-c2ccccc2)c(Cl)c1/C=N/NC(=O)CNC(=O)c1ccccc1Cl	75	-5%	16%	-11%	7.1µM*	.
COc1ccc(CNc2cc(-c3cccc(NS(C)(=O)=O)c3)ncn2)c(OC)c1	.	.	17%	.	19%	.
C/C(N)=C(/C#N)C(=O)CSc1nc2ccccc2c(=O)n1-c1ccc(C)c(Cl)c1	29	-55%	11µM*	-20%	4%	4
CCC(CCC(=O)Nc1cccc([N+](=O)[O-])c1)C(=O)O (configuration not stated)	.	9%	.	.	.	.
